# In the library only some 9.3% were active in any assay of this set; here they are far more common.
# FMDV inh: blocks foot and mouth disease virus; FMDV antiviral cell-based qHTS; Potency, µM (doses to about 57.9 µM), for the others: at the top dose activity change, negative = inhibition, actives largely listed as inhibitors; 410,000 compounds, 1.2% hits; calls by dose curve; tested in HEK293T cells; also: read-out not given here; potency is read from the fitted curve at half-maximal effect; nearly all actives have a fitted effect of over 45% in size
# VACV mCherry inh: vaccinia inhibition (mCherry reporter). AID 720579. 310,000 compounds, 0.63% hits. Vaccinia virus mCherry reporter infection, fluorescence. Potency, µM (doses to about 36.5 µM), for inactives: top-dose activity change, negative = inhibition, actives largely listed as inhibitors; calls by dose curve; tested in A549 cells; also: potency is read from the fitted curve at half-maximal effect; nearly all actives have a fitted effect of over 35% in size
# HCV inhibitor: inhibitors of hepatitis C virus infection | Huh7.5.1 HCVcc-Cre infection, luciferase reporter, 44 h | Potency, µM (titrated, usually from 41.8 µM), for the others: at the highest dose activity change, negative = inhibition, most hits filed as inhibitors | 340,000 compounds, 3.4% hits | AID 651820; also: potency is read from the fitted curve at half-maximal effect
#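 Seed cells (1,000/well) for 4 h; treat with compound and infect with HCVcc-Cre, moi about 0.5. Incubate 44 h, then detect luciferase activity.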
# VACV Venus inh: vaccinia inhibition (Venus reporter); AID 720580; Vaccinia virus Venus reporter expression, fluorescence; Potency, µM (highest dose often 36.5 µM), for inactives: at the highest dose activity change, negative = inhibition, actives largely listed as inhibitors; 330,000 compounds, 0.46% hits; calls by dose curve; tested in A549 cells; also: potency is read from the fitted curve at half-maximal effect; nearly all actives have a fitted effect of over 30% in size
# HCMV inh: blocks human cytomegalovirus replication; HFF cells, HCMV-luciferase reporter, 72 h; hits give low values; activity change, negative = inhibition, % at 57.5 µM; 410,000 compounds, 4.5% hits; in the data active = activity change below about -60%; inconclusive = no clear call, values can overlap the other calls; inactive = above about -39%
#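 Steps: HFFs plated, 16 h 37C; compounds added; HCMV-luciferase added to MOI 1 PFU/cell; 72 h 37C; OneGlo reagent, 5 min room temperature; luminescence read, normalized to controls.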
# Sm TGR inh: inhibitors of Schistosoma mansoni thioredoxin glutathione reductase | purified TGR, DTNB reduction, TNB absorbance 405 nm | 360,000 compounds, 3% hits | Q962Y6 | AID 485364 | Potency, µM (top dose mostly 114 µM), for the others: at the highest dose activity change, negative = inhibition, hits mostly inhibitors; also: potency is read from the fitted curve at half-maximal effect; nearly all actives have a fitted effect of over 60% in size
#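 Kinetic colorimetric format: TGR-catalysed, NADPH-driven DTNB reduction monitored via TNB absorbance. Enzyme dispensed at 20 nM; compound exposure 15 min at room temperature before reaction start.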
# The depositor's hits bear a star; i = inactive; ? = inconclusive; · = not tested or not shown. Unless noted, calls follow the shape of the dose curve; as a rule, active = well fitted curve in the direction sought with a large enough effect; inconclusive = small, poorly fitted or top-dose-only effect, or another doubt; inactive = no such curve, though single readings can be large; an effect the other way counts as inactive or inconclusive. % is scaled to controls: 0 for no effect and ±100 for the full control effect.
SMILES,FMDV inh,VACV mCherry inh,HCV inhibitor,VACV Venus inh,HCMV inh,Sm TGR inh
CC1CCCCN1C(=O)CSc1nnc(-c2ccco2)n1CC1CCCO1 (centres undefined),3.5%,·,7.6%,·,31.7,?
Nc1oc2ccccc2c(=O)c1-c1ccc2c(c1)OCO2,67.3%,-16.9%,5.2%,-14.4%,116.1,14.7%
Cc1nn(CC(=O)NC2C(=O)N3C(C(=O)O)=C(CSc4nnnn4C)CSC23)cc1Br (centres undefined),-13.1%,i,10.7%,0.9%,2.5,20µM*
COc1ccc(-c2cc(C)no2)cc1S(=O)(=O)N1CCOc2ccccc21,-13.0%,-17.9%,2.8%,-6.7%,19.1,-17.4%
O=C(NCC(c1ccco1)N1CCN(c2ccccc2F)CC1)C(=O)NC1CCCCC1 (centres undefined),-2.6%,i,1.9%,-10.1%,-7.8,-0.2%
CCC(C)(C)NC(=O)c1cc(OC)c(OC)cc1[N+](=O)[O-],-9.1%,·,18.3%,7.2%,1.0,1.0%
COc1cc(OC)cc(C(=O)O/N=C(\N)c2ccncc2)c1,8.9%,-9.9%,-27.4%,-23.9%,40.1,10.7%
Cc1ccc(OCC(=O)c2cc(C)n(C3CC3)c2C)c([N+](=O)[O-])n1,22.9%,-21.3%,-5.2%,-7.0%,-64.3*,-33.6%
COc1ccc(CNCCC2(Cc3ccccc3)CC(C)N(C)CC2C)cc1OC (centres undefined),-7.7%,·,7.94µM*,·,-0.2,33.8%
CN(C)S(=O)(=O)c1cccc(NC(=O)c2cc(-c3cccs3)nn2-c2cccc(Cl)c2)c1,-14.3%,-18.9%,?,-27.9%,-105.9*,-9.2%
CS(=O)(=O)Nc1ccccc1C(=O)Nc1cc(Cl)cc(Cl)c1,?,7.94µM*,?,11.2µM*,-103.0*,-1.8%
CCOC(=O)c1ccccc1NC(=O)c1ccc(N(C)S(C)(=O)=O)cc1,·,-0.7%,10µM*,0.0%,-16.4,1.9%
Cn1ccc2cc(S(=O)(=O)N3CCN(C(=O)Nc4cccc(F)c4)CC3)ccc21,-19.9%,-13.1%,·,-6.9%,-9.1,3.1%
CCN(CC)S(=O)(=O)c1cccc(NC(=O)COc2ccc(C#N)cc2OC)c1,?,-26.1%,?,-21.0%,-38.4,-3.9%
COc1ccc2nc3c(cc2c1)c(NC(=O)c1cccs1)nn3CC(C)C,1.5%,·,?,?,-83.5*,0.5%
O=C(NCc1nc(-c2ccccc2)no1)c1ccc(Br)o1,·,-16.5%,-19.6%,-7.9%,21.8,0.0%
CC(=O)CC(=O)NC(=NC1CCCCC1)Nc1nc(C)cc(C)n1,-10.8%,·,11.2µM*,·,51.2,6.9%
CCC(=O)Nc1nc2c(OC)ccc(OC)c2s1,-17.2%,-30.2%,11.2µM*,-6.2%,28.6,0.0%
Cc1c(CCOC(=O)c2ccc(Cl)cc2Cl)sc[n+]1CC(=O)c1ccccc1,-20.8%,-14.9%,12.6µM*,?,12.0,·
O=C(c1cc(-c2ccc(Br)cc2)nc2ccccc12)N1CCC1,-20.8%,-20.8%,?,-9.5%,20.6,-21.8%
O=C(/C=C\N1CCOCC1)c1ccc(Br)cc1,63.6%,i,4.1%,-18.6%,16.3,15.8µM*
Cc1cccc(-c2nnc(SCc3cc(=O)c4cccc(Cl)c4[nH]3)n2C)c1,25.1µM*,-27.6%,·,-23.8%,?,1.5%
CCOC(=O)/C(=N/Nc1ccc(OC)cc1)N1CCCc2ccccc21,-0.2%,-22.0%,-3.2%,?,?,-25.5%
Cc1ccc(-c2csc(=Nc3cccnc3)n2CCCN2CCCC2=O)cc1C,?,?,?,?,?,-22.5%
CCCn1c(C(O)c2ccc(OC)cc2)nc2ccccc21 (centres undefined),-17.5%,-23.7%,-1.2%,-24.0%,-12.7,-4.0%
SMILES,FMDV inh,VACV mCherry inh,HCV inhibitor,VACV Venus inh,HCMV inh,Sm TGR inh
Cc1nc2c(ccc3nc(NC(=O)c4ccc5c(c4)OCCO5)sc32)s1,·,-7.5%,?,-23.5%,-82.5*,-29.8%
O=C(NCC(c1ccccc1)c1ccccc1)c1nn(-c2ccccc2F)nc1CO,10µM*,-22.2%,·,-21.4%,-35.5,2.7%
COc1ccc(OCC(=O)N2CCN(C(=O)c3cccc(F)c3)CC2)cc1,0.6%,·,-2.0%,-20.7%,20.4,2.4%
CCN(CC)c1ccc(C(NC(C)=O)NC(C)=O)cc1,-4.8%,·,-8.7%,-7.5%,-15.6,1.6%
COc1ccc(OC)c2sc(NC(=O)C3CC3)nc12,-17.6%,-29.1%,?,0.6%,39.1,-20.2%
Cc1oc2c(cc(NS(=O)(=O)c3ccc(Cl)cc3)c3ccccc32)c1C(=O)O,?,?,8.0%,5.1%,52.5,?

# Bioassay records (PubChem)
